Out of some 5,500 compounds screened, about 2,000 (36%) were called active. About 18% were inconclusive and are not listed. No stated cut-off is given here; in the data, active means normalized growth mostly below about 0.91 (no sharp cut-off); inconclusive means no clear call, values can overlap the other calls; inactive means mostly above about 0.92. Some of the results follow.
Test: chemical genetic growth profiling, strain panel (AID 1159580);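 further: tested at 20 µM; growth read once vehicle control cultures reached saturation at 30 °C; 1 = growth at the plate median or of vehicle wells; lower values mean less growth of the strain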
Settings: S. cerevisiae deletion strains, growth OD
[1] = locus YBL105C, strain PKC1, active compounds read low
[2] = locus YBR135W, strain CKS1, active compounds read low
[3] = locus YBR160W, strain CDC28, active compounds read low
[4] = locus YDL017W, strain CDC7, active compounds read low
[5] = locus YDL028C, strain MPS1, active compounds read low
[6] = locus YDL101C, strain DUN1, active compounds read low
[7] = locus YDL108W, strain KIN28, active compounds read low
[8] = locus YDL132W, strain cdc53, active compounds read low
[9] = locus YDL214C, strain PRR2, active compounds read low
[10] = locus YDR052C, strain DBF4, active compounds read low
[11] = locus YDR054C, strain cdc34, active compounds read low
[12] = locus YDR477W, strain SNF1, active compounds read low
[13] = locus YER123W, strain YCK3, active compounds read low
[14] = locus YER133W, strain GLC7, active compounds read low
[15] = locus YFL029C, strain CAK1, active compounds read low
[16] = locus YFR003C, strain YPI1, active compounds read low
[17] = locus YFR028C, strain CDC14, active compounds read low
[18] = locus YGR040W, strain KSS1, active compounds read low
[19] = locus YGR052W, strain FMP48, active compounds read low
[20] = locus YGR092W, strain DBF2, active compounds read low
[21] = locus YHR030C, strain SLT2, active compounds read low
[22] = locus YHR079C, strain IRE1, active compounds read low
[23] = locus YHR082C, strain KSP1, active compounds read low
[24] = locus YHR205W, strain SCH9, active compounds read low
[25] = locus YIL147C, strain SLN1, active compounds read low
[26] = locus YJL095W, strain BCK1, active compounds read low
[27] = locus YJL128C, strain PBS2, active compounds read low
[28] = locus YJL157C, strain FAR1, active compounds read low
[29] = locus YJR066W, strain TOR1 (second series), active compounds read low
[30] = locus YJR066W, strain TOR1, active compounds read low
[31] = locus YKL048C, strain ELM1, active compounds read low
[32] = locus YKL067W, strain YNK1, active compounds read low
[33] = locus YKL101W, strain HSL1, active compounds read low
[34] = locus YKL203C, strain TOR2, active compounds read low
[35] = locus YLR113W, strain HOG1, active compounds read low
[36] = locus YLR133W, strain CKI1, active compounds read low
[37] = locus YLR403W, strain SFP1, active compounds read low
[38] = locus YML070W, strain DAK1, active compounds read low
[39] = locus YMR001C, strain CDC5, active compounds read low
[40] = locus YMR205C, strain PFK2 (second series), active compounds read low
[41] = locus YMR277W, strain FCP1, active compounds read low
[42] = locus YNL006W, strain LST8, active compounds read low
[43] = locus YNL020C, strain ARK1, active compounds read low
[44] = locus YNL183C, strain NPR1, active compounds read low
[45] = locus YNL207W, strain RIO2, active compounds read low
[46] = locus YNL222W, strain SSU72, active compounds read low
[47] = locus YNL307C, strain MCK1 (second series), active compounds read low
[48] = locus YOL078W, strain AVO1, active compounds read low
[49] = locus YOL136C, strain PFK27, active compounds read low
[50] = locus YOR061W, strain CKA2, active compounds read low
[51] = locus YOR119C, strain RIO1, active compounds read low
[52] = locus YOR231W, strain MKK1, active compounds read low
[53] = locus YOR329C, strain SCD5, active compounds read low
[54] = locus YPL031C, strain PHO85, active compounds read low
[55] = locus YPL153C, strain RAD53, active compounds read low
[56] = locus YPL204W, strain HRR25, active compounds read low
[57] = locus YPL209C, strain IPL1, active compounds read low
[58] = locus YPL256C, strain CLN2, active compounds read low
[59] = locus YPR025C, strain CCL1, active compounds read low
[60] = locus YPR106W, strain ISR1, active compounds read low
[61] = locus YPR111W, strain DBF20, active compounds read low
[62] = strain NNK1, active compounds read low
[63] = strain TSCII, active compounds read low

Measured: normalized growth

Cc1ccc(OCC2SCCN2C(=O)c2ccc(C(F)(F)F)cc2)c([N+](=O)[O-])c1 (stereo not given)
inactive: locus YAR019C, strain CDC15, active compounds read low 1.01 | [1] 1.01 | [2] 1.01 | locus YBR136W, strain MEC1, active compounds read low 1.02 | [3] 1.01 | [4] 1.03 | [5] 1.02 | [6] 1 | [7] 1.02 | [8] 1 | [9] 0.998 | [10] 1.02 | [11] 0.986 | locus YDR226W, strain ADK1, active compounds read low 1.01 | [12] 0.981 | [13] 0.955 | [14] 0.985 | locus YFL009W, strain cdc4, active compounds read low 1.02 | [15] 1.01 | [16] 1.01 | locus YFR019W, strain FAB1, active compounds read low 0.97 | [17] 1.01 | [18] 1 | [19] 1.12 | [20] 1.02 | [21] 0.984 | [22] 1.01 | [23] 1.09 | [24] 0.998 | [25] 1.02 | [26] 1.01 | [27] 0.979 | [28] 0.994 | locus YJR016C, strain ILV3, active compounds read low 1.01 | [29] 0.927 | [30] 1.06 | [31] 1 | [32] 1 | [33] 0.996 | locus YKL193C, strain SDS22, active compounds read low 1.02 | [34] 1.04 | [35] 0.97 | [36] 1 | [37] 0.997 | [38] 0.982 | [39] 1.01 | [40] 1 | [41] 1.02 | [42] 1.02 | [43] 1 | locus YNL161W, strain CBK1, active compounds read low 1.01 | [44] 1.06 | [45] 1.02 | [46] 1.01 | [47] 0.993 | [48] 1.01 | [49] 0.965 | [50] 0.978 | [51] 1.05 | [52] 0.955 | [53] 1.02 | [54] 0.992 | [55] 0.987 | [56] 0.99 | [57] 1.01 | [58] 0.962 | [59] 1.01 | [60] 1.01 | [61] 1 | [62] 1.03 | [63] 1

COC(=O)c1sccc1OC(=O)c1c(F)cccc1F
inactive: locus YAL013W, strain DEP1, active compounds read low 0.963 | locus YBR229C, strain ROT2, active compounds read low 0.974 | [6] 0.908 | locus YDR150W, strain NUM1, active compounds read low 0.939 | locus YEL061C, strain CIN8, active compounds read low 1.01 | locus YGR078C, strain PAC10, active compounds read low 0.955 | [21] 0.726 | locus YHR087W, strain rtc3, active compounds read low 1.02 | locus YJR043C, strain POL32, active compounds read low 0.981 | locus YJR075W, strain HOC1, active compounds read low 0.97 | locus YKL190W, strain CNB1, active compounds read low 0.989 | locus YLR039C, strain RIC1, active compounds read low 0.841 | locus YLR058C, strain SHM2 (second series), active compounds read low 0.961 | locus YLR085C, strain ARP6, active compounds read low 0.891 | locus YLR262C, strain YPT6, active compounds read low 0.914 | locus YML094W, strain GIM5, active compounds read low 0.981 | locus YMR219W, strain ESC1, active compounds read low 0.955 | locus YMR263W, strain SAP30, active compounds read low 0.974 | locus YMR307W, strain GAS1, active compounds read low 0.975 | locus YNL153C, strain GIM3, active compounds read low 0.99 | locus YNL298W, strain CLA4 (second series), active compounds read low 0.912 | locus YNL322C, strain KRE1, active compounds read low 0.96 | locus YNR030W, strain Alg12, active compounds read low 0.979 | locus YOL006C, strain TOP1, active compounds read low 0.884 | locus YPL055C, strain LGE1, active compounds read low 0.97 | locus YPL241C, strain CIN2, active compounds read low 0.926 | locus YPR135W, strain CTF4, active compounds read low 0.768

O=C(Oc1ccc(C(F)(F)F)cc1[N+](=O)[O-])c1cccc(Cl)c1
inactive: [1] 0.953 | [2] 0.936 | [3] 0.944 | [4] 0.947 | [5] 0.941 | [7] 0.936 | [8] 0.911 | [9] 0.746 | [10] 0.944 | [15] 0.923 | [16] 0.944 | [17] 0.938 | [25] 0.947 | [34] 0.712 | [39] 0.943 | [41] 0.948 | [42] 0.945 | [46] 0.93 | [48] 0.939 | [53] 0.946 | [57] 0.941 | [59] 0.937 | [63] 0.94
active: [11] 0.613 | [12] 0.626 | [13] 0.423 | [14] 0.584 | [18] 0.617 | [19] 0.124 | [20] 0.133 | [21] 0.132 | [22] 0.22 | [23] 0.162 | [24] 0.00246 | [26] 0.141 | [27] 0.132 | [28] 0.638 | [29] 0.248 | [30] 0.134 | [31] 0.623 | [32] 0.645 | [33] 0.662 | [35] 0.21 | [36] 0.556 | [37] 0.0472 | [38] 0.521 | [40] 0.584 | [43] 0.513 | [44] 0.132 | [45] 0.571 | [47] 0.295 | [49] 0.426 | [50] 0.369 | [51] 0.448 | [52] 0.348 | [54] 0.507 | [55] 0.581 | [56] 0.449 | [58] 0.266 | [60] 0.584 | [61] 0.363 | [62] 0.554

Source: PubChem BioAssay AID1159580 (chemical genetic matrix, 2015)
